Reference: paper PMC6925144, “A prospective compound screening contest identified broader inhibitors for Sirtuin 1” (Scientific Reports, 2019)
The full ranking holds about 3,200 compounds; the median of “TSA(without NAD+) / Primary screening (TSA) / delta Tm (K)” is about -0.07, and the highest 2% start at about 0.37. Many of the other results were omitted from the sample, so the highest values are more common in it than they were.

These molecules were tested against NAD-dependent deacetylase Sirtuin 1 (human, UniProt Q96EB6) (assay: primary screen, delta tm). Settings: 10 µM.
Sequence of NAD-dependent deacetylase Sirtuin 1 (Q96EB6 2-747 limits assumed): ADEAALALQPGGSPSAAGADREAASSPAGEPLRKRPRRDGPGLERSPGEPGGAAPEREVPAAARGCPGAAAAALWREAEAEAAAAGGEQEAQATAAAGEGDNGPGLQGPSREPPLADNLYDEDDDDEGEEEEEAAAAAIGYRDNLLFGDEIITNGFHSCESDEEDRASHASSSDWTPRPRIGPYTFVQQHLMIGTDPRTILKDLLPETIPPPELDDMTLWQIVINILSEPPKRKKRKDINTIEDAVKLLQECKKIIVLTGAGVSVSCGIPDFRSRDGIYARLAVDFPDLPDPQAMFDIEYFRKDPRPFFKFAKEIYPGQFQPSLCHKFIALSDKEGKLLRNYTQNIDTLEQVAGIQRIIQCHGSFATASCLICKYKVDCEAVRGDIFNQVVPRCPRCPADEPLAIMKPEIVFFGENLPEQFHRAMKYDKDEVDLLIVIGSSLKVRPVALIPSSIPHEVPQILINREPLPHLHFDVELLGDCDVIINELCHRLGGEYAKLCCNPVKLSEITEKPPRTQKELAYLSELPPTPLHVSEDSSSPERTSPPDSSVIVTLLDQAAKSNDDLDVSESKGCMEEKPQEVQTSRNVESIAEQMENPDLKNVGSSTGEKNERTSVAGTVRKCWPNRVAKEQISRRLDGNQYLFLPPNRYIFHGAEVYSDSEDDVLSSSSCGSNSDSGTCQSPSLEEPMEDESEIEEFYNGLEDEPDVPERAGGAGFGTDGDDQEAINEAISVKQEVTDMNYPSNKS
Design: single well (n = 1)
Procedure: A total of 3,192 compounds extracted from the proposed lists were first screened by thermal shift assay (TSA), which determined a melting temperature shift (ΔTm) of Sirtuin 1 upon the addition of a test compound at a concentration of 10 µM (n = 1) with primary hit criteria of ΔTm > 0.45 K or ΔTm < −1.5 K. Primary hits (48 compounds) were retested in the same assay at three concentrations (5, 10, 20 µM, n = 4) for hit confirmation and for dose-dependency check. Secondary hits (41 compounds) were checked their selectivity for Sirtuin 1 based on counterscreening on unrelated protein targets (bovine carbonic anhydrase (CA) and recombinant SH2 domain of hABL1 kinase (ABL1)) at three different concentrations (5, 10, 20 µM, n = 4), which yielded 38 hit compounds, hereafter referred to as TSA hits. The TSA screening above was conducted in the absence of NAD+.

Going from `CCS(=O)(=O)Nc1ccc(S(=O)(=O)Nc2nccs2)c(OC)c1` to `COc1ccc(N(C)S(=O)(=O)c2cccc(C(=O)Nc3ncc(C(N)=O)s3)c2)cc1`, the “TSA(without NAD+) / Primary screening (TSA) / delta Tm (K)” value rises from -0.18 K to 0.06 K.

Compared with `N#Cc1ccccc1Sc1ccccc1C(=O)Nc1ccc(-c2cn3cccnc3n2)cc1`, `CN(c1ccccc1)S(=O)(=O)c1cccc(C(=O)Nc2ccccc2)c1` is higher in “TSA(without NAD+) / Primary screening (TSA) / delta Tm (K)” value: -0.14 K for the first, 0.12 K for the second.

First: CCOc1ccc(/C=C(/C#N)C(=O)c2c[nH]c3cc(F)ccc23)cc1
Second: COC(=O)c1ccccc1NC(=O)Cc1c[nH]c2ccccc12
The “TSA(without NAD+) / Primary screening (TSA) / delta Tm (K)” value of the first is higher: 0.06 K for the first, -0.22 K for the second.

Compared with `CCCCCCCCNC(=O)/C(C#N)=C/c1c[nH]c2ccccc12`, `N#C/C(=C\c1[nH]c2ccccc2c1Cl)C(N)=O` is lower in “TSA(without NAD+) / Primary screening (TSA) / delta Tm (K)” value: 0.58 K for the first, -0.13 K for the second.

`Oc1ccccc1/C=N/c1ccccc1O` and `CS(=O)(=O)c1cccc(C(=O)N(Cc2ccccc2)c2ccccc2)c1` are the same in “TSA(without NAD+) / Primary screening (TSA) / delta Tm (K)” value: -0.13 K for the first, -0.13 K for the second.

Going from `Cc1cc2ccccc2n1CC(=O)NCC(Cc1ccccc1)N(C)C` (stereo not drawn) to `CN(Cc1ccccc1)C(=O)NCC1CCN(c2ccncc2)CC1`, the “TSA(without NAD+) / Primary screening (TSA) / delta Tm (K)” value rises from -0.12 K to -0.02 K.

Compared with `CN(c1cccc(Cl)c1)S(=O)(=O)c1cccc(C(=O)Nc2ncc(C(N)=O)s2)c1`, `CN(c1cccc(Cl)c1)S(=O)(=O)c1cccc(C(=O)Nc2sccc2C(N)=O)c1` is lower in “TSA(without NAD+) / Primary screening (TSA) / delta Tm (K)” value: 0.37 K for the first, 0.18 K for the second.

First: Cc1ccc(N(C)S(=O)(=O)c2cccc(C(=O)Nc3ccc(C(N)=O)cc3)c2)cc1
Second: Cc1ccc(NC(=O)c2cccc(S(=O)(=O)N(C)c3ccc(C)cc3)c2)cc1
The “TSA(without NAD+) / Primary screening (TSA) / delta Tm (K)” value of the first is higher: 0.46 K for the first, 0.45 K for the second.

Going from `Cc1ccc(N(C)S(=O)(=O)c2cccc(C(N)=O)c2)cc1` to `Cc1ccc(N(C)S(=O)(=O)c2cccc(C(=O)Nc3sccc3C(N)=O)c2)cc1`, the “TSA(without NAD+) / Primary screening (TSA) / delta Tm (K)” value rises from -0.11 K to 0.17 K.

First: COc1ccc(N(C)S(=O)(=O)c2cccc(C(=O)Nc3ccc(C)cc3)c2)cc1
Second: COc1cccc(NC(=O)c2cccc(S(=O)(=O)N(C)c3ccc(C)cc3)c2)c1
The “TSA(without NAD+) / Primary screening (TSA) / delta Tm (K)” value of the first is higher: 0.17 K for the first, -0.02 K for the second.

Going from `CC(=O)Nc1ccc(NC(=O)c2cccc(S(=O)(=O)N(C)c3ccc(C)cc3)c2)cc1` to `Cc1ccc(N(C)S(=O)(=O)c2cccc(C(=O)Nc3ccncc3)c2)cc1`, the “TSA(without NAD+) / Primary screening (TSA) / delta Tm (K)” value falls from -0.11 K to -0.18 K.

Compared with `CN(c1cccc(Cl)c1)S(=O)(=O)c1cccc(C(=O)Nc2cc(C(N)=O)cc(C(N)=O)c2)c1`, `CN(c1cccc(Cl)c1)S(=O)(=O)c1cccc(C(=O)Nc2ccc(C(N)=O)cc2)c1` is lower in “TSA(without NAD+) / Primary screening (TSA) / delta Tm (K)” value: 0.15 K for the first, 0.08 K for the second.

First: CN(c1ccccc1)S(=O)(=O)c1cccc(C(=O)Nc2sccc2C(N)=O)c1
Second: CN(c1ccccc1)S(=O)(=O)c1cccc(NC(=O)c2ccc(C(N)=O)cc2)c1
The “TSA(without NAD+) / Primary screening (TSA) / delta Tm (K)” value of the first is higher: 0.38 K for the first, 0.02 K for the second.

First: Cc1nn(CC(=O)N2CCC(N3CCCC3C(N)=O)CC2)cc1-c1ccccc1 (stereo not drawn)
Second: CC(C#N)(NC(=O)CNc1cccnc1-c1ccccc1)C1CC1 (stereo not drawn)
The “TSA(without NAD+) / Primary screening (TSA) / delta Tm (K)” value of the first is lower: -0.22 K for the first, 0.08 K for the second.

First: CC(Nc1ccnc(CC#N)c1)C(=O)N1CCCCC1C (stereo not drawn)
Second: CN(C)c1ccnc(N2CCCC(N3CCNC3=O)C2)n1 (stereo not drawn)
The “TSA(without NAD+) / Primary screening (TSA) / delta Tm (K)” value of the first is lower: -0.28 K for the first, -0.18 K for the second.

First: CCCn1nnnc1CN1C(=O)NC(Cc2c[nH]c3ccccc23)C1=O (stereo not drawn)
Second: O=C(Cn1[nH]c(=O)c2ccccc2c1=O)NC1CCCc2ccccc21 (stereo not drawn)
The “TSA(without NAD+) / Primary screening (TSA) / delta Tm (K)” value of the first is lower: -0.28 K for the first, 0.19 K for the second.

Going from `Cc1ccccc1N1C(=O)c2ccc(C(=O)OCC(N)=O)cc2C1=O` to `Cc1ccc(N(C)S(=O)(=O)c2cccc(C(=O)Nc3ccc4c(c3)C(=O)N(C)C4=O)c2)cc1`, the “TSA(without NAD+) / Primary screening (TSA) / delta Tm (K)” value rises from -0.08 K to 0.45 K.

Compared with `CC1(C)C(=O)Nc2ccccc2N1C(=O)CNc1cccc2c1CCCC2`, `CC1CCc2[nH]c3ccc(C(=O)Nc4cccc(S(=O)(=O)N(C)c5ccccc5)c4)cc3c2C1` (stereo not drawn) is higher in “TSA(without NAD+) / Primary screening (TSA) / delta Tm (K)” value: -0.24 K for the first, 0.42 K for the second.

First: CCS(=O)(=O)N1CCN(c2ccc(C(N)=O)cc2)CC1
Second: COc1ccc(N(C)S(=O)(=O)c2cccc(C(=O)Nc3sc4c(c3C(N)=O)CCC(C)C4)c2)cc1 (stereo not drawn)
The “TSA(without NAD+) / Primary screening (TSA) / delta Tm (K)” value of the first is lower: -0.15 K for the first, 0.08 K for the second.

Compared with `O=C(c1cnc2ccccc2n1)N1CCCC1c1nc2ccccc2s1` (stereo not drawn), `CN(Cc1nc2ccccc2s1)C(=O)CSc1nnc(CC2CCS(=O)(=O)C2)o1` (stereo not drawn) is lower in “TSA(without NAD+) / Primary screening (TSA) / delta Tm (K)” value: -0.04 K for the first, -0.13 K for the second.

Compared with `CN(c1ccccc1)S(=O)(=O)c1cccc(NC(=O)c2cccc(C#N)c2)c1`, `Cc1ccc(N(C)S(=O)(=O)c2cccc(C(=O)Nc3cccc(C#N)c3)c2)cc1` is higher in “TSA(without NAD+) / Primary screening (TSA) / delta Tm (K)” value: 0.13 K for the first, 0.43 K for the second.

Going from `Cc1ccc(N(C)S(=O)(=O)c2cccc(C(=O)NNC(=O)CC34CC5CC(CC(C5)C3)C4)c2)cc1` to `Cc1ccc(N(C)S(=O)(=O)c2cccc(C(=O)NNC(=O)c3ccncc3)c2)cc1`, the “TSA(without NAD+) / Primary screening (TSA) / delta Tm (K)” value falls from 0.45 K to -0.08 K.

Going from `Cc1ccc(N(C)S(=O)(=O)c2cccc(C(=O)Nc3cccc(C(=O)NC4CC4)c3)c2)cc1` to `CSc1cccc(NC(=O)c2cccc(S(=O)(=O)N(C)c3ccc(C)cc3)c2)c1`, the “TSA(without NAD+) / Primary screening (TSA) / delta Tm (K)” value rises from 0.06 K to 0.35 K.

Going from `Cc1ccc(C(=O)NNC(=O)c2cccc(S(=O)(=O)N(C)c3ccc(C)cc3)c2)cc1` to `Cc1ccc(N(C)S(=O)(=O)c2cccc(C(=O)Nc3ccc(Br)c(C)c3)c2)cc1`, the “TSA(without NAD+) / Primary screening (TSA) / delta Tm (K)” value rises from -0.14 K to 0.48 K.

First: COc1ccc(N(C)S(=O)(=O)c2cccc(C(=O)Nc3cccc(C#N)c3)c2)cc1
Second: CN(C)c1ccc(NC(=O)c2cccc(S(=O)(=O)N(C)c3cccc(Cl)c3)c2)cc1
The “TSA(without NAD+) / Primary screening (TSA) / delta Tm (K)” value of the first is lower: 0.22 K for the first, 0.27 K for the second.

First: Cc1cc(CSc2nc3ccccc3[nH]2)no1
Second: CCCCc1ccc(NC(=O)c2cccc(S(=O)(=O)N(C)c3cccc(Cl)c3)c2)cc1
The “TSA(without NAD+) / Primary screening (TSA) / delta Tm (K)” value of the first is lower: 0.07 K for the first, 0.58 K for the second.

First: Cc1ccc(C(=Nc2c(C)cc(C)cc2C)c2ccc(C)cc2)cc1
Second: CC1CCc2[nH]c3ccc(C(=O)OCC(=O)NC(=O)NC45CC6CC(CC(C6)C4)C5)cc3c2C1 (stereo not drawn)
The “TSA(without NAD+) / Primary screening (TSA) / delta Tm (K)” value of the first is lower: -0.04 K for the first, 0.27 K for the second.
